For 99 compounds, B-score results are on record in PubChem BioAssay AID588676 (Johns Hopkins Ion Channel Center, 2011).

The structures appear in SMILES notation. The campaign covered roughly 310,000 compounds. About 3,900 (1.3%) were called active. The sample holds actives, similar compounds and a random draw of the others, so the mix is not that of the screen.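 How the source made its calls: active means calcium-response B-score plate-corrected more than 3 library SD below zero, starting fluorescence within 5 deviations, no agonist response on first addition; inactive means the rest.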

The assay deals with Mas-related G-protein coupled receptor member X1 (Homo sapiens) (UniProt Q96LB2). Briefly: antagonists of human MrgX1 receptor, primary screen, HEK293 cells, Fluo-4 calcium flux (AID 588676).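 On B-score: peak minus trough fluorescence over baseline after final BAM8-22 challenge near maximal dose.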 Particulars: Fluo-4, BAM8-22 antagonism, at 10 µM; stronger effect = lower value.
Mas-related G-protein coupled receptor member X1 (Homo sapiens), sequence (Q96LB2 whole entry, looked up): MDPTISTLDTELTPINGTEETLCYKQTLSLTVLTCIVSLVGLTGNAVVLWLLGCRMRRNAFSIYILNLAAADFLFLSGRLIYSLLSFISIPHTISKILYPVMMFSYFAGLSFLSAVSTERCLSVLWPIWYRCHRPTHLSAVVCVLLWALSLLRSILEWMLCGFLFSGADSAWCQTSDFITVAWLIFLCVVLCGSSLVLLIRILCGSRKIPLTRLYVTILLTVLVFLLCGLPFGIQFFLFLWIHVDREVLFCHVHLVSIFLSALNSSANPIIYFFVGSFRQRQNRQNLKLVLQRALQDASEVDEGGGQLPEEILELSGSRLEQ
For the compound `O=C(O)c1ccc(Cn2c(=S)[nH]c3cc(Cl)ccc3c2=O)cc1`, the B-score entry was “inactive”.
In the case of `CCOC(=O)CSc1nc(C)c(Oc2ccc(Cl)cc2Cl)c(=O)[nH]1`, the B-score result is “inactive”.
In the case of `COC(=O)c1ccc2ccccc2c1OC1OC(CO)C(O)C(O)C1NC(C)=O` (centres undefined), the B-score entry was “inactive”.
As for `CCOc1cc(-c2conc2N)cc(OCC)c1OCC`, the B-score is -6.9 (active).
Turning to `COc1cc(CCC(=O)N2CCN(c3ccccc3Cl)CC2)cc(OC)c1OC`, the B-score result is “inactive”.
Regarding `Cc1cc(Br)ccc1NC(=O)c1cnc(N2CCN(c3ccccn3)CC2)c2ccccc12`, the B-score is -5.72 (active).
For the compound `COc1ccccc1C(=O)N/C(=C/c1ccco1)C(=O)Nc1ccc(C(=O)O)cc1`, the B-score result was “inactive”.
Consider `CCc1cc2c(NC3CCCC3)ncnc2s1`, for which the B-score entry is “inactive”.
The value for `O=C(N/N=C/c1cc(Cl)cc([N+](=O)[O-])c1O)C(O)(c1ccccc1)c1ccccc1` was “inactive”; that for `Cc1nccn1CCC1CCCCN1C(=O)CCc1nnc(-c2ccsc2)o1` (centres undefined) was -4.86 (active); that for `O=C(c1ccccc1)N1CCN(c2ccc([N+](=O)[O-])c(NCc3ccco3)c2)CC1` was “inactive”.
For `O=C(CC1CCCCC1)NCc1ccc(F)cc1`, the B-score result was “inactive”.
Regarding `CC(=O)C1=C(C)NC(=O)NC1c1ccc2c(c1)OCO2` (centres undefined), the B-score result is “inactive”.
Under `O=C(NC(=S)Nc1cccc(-c2ccc(CO)o2)c1)c1cccs1` stands “inactive”; under `O=C(NCCCN1CCOCC1)c1ccc([N+](=O)[O-])cc1[N+](=O)[O-]`, “inactive”; under `Cc1ccc(Cc2cnc(N)s2)o1`, -6.78 (active).
As for `Cc1ccc(N=C2NC(=O)/C(=C/C=C/c3ccco3)S2)cc1C`, the B-score entry is “inactive”.
On to `S=C(NCc1ccc(Cl)cc1)NC12CC3CC(CC(C3)C1)C2`, for which the B-score is -5.44 (active).
As to `CCN1CCN(C2CCCCC2NS(=O)(=O)c2ccc(Cl)cc2)CC1` (centres undefined), the B-score entry was “inactive”.
Under `CN(c1cccc(NC(=O)Nc2ccc(Cl)cc2)c1)S(C)(=O)=O` stands -8.9 (active); under `Cc1nc(CNS(=O)(=O)c2ccc(Oc3ccccc3)cc2)cs1`, “inactive”; under `CCCN1C2CCCC1CC(NC(=O)NC13CC4CC(CC(C4)C1)C3)C2` (centres undefined), “inactive”.
Regarding `Clc1ccc(-c2nc3ccccn3c2CN2CCSCC2)cc1`, the B-score is -5.66 (active).
For the compound `CC1=NN(c2ccccc2)C(=O)C1C(=O)c1ccc([N+](=O)[O-])cc1` (centres undefined), the B-score is -4.73 (active).
For the compound `CC1CCC(N2CC(=O)N(Cc3ccc4c(c3)OCO4)C(c3ccc(F)cc3)C2=O)CC1` (centres undefined), the B-score result was “inactive”.
Under `COc1ccc2c(c1)C(=O)Nc1cc(Cl)ccc1N2` stands “inactive”; under `COCCOC(=O)c1c(C)oc2cc(Br)c(OCC(N)=O)cc12`, “inactive”; under `O=[N+]([O-])c1ccc(Oc2ccc(F)cc2Br)c2ccncc12`, “inactive”.
Take `Cc1ccc2nc(-c3ccc(NC(=O)CN(C)S(=O)(=O)c4ccccc4)cc3)sc2c1`: the B-score was -4.7 (active).
`CC1Cc2ccccc2N1C(=O)CSc1nnc(-c2ccc(S(=O)(=O)N3CCCC3)cc2)n1C` (centres undefined): the B-score entry is “inactive”.
Under `COc1ccc(CN2CCN(C(=O)CCC(=O)Nc3nnc(C(C)C)s3)CC2)cc1F` stands “inactive”.
The value for `Cc1ccc(SCc2cc(=O)[nH]c(N3CCCCC3)n2)cc1` was “inactive”; that for `NC1=NC(=O)C2(COC(c3ccccc3Cl)OC2)S1` (centres undefined) was “inactive”.
With `Cc1ccc(NC(=O)CN2CCC3(O)CCCCC3C2c2ccc3c(c2)OCO3)c(C)c1` (centres undefined), the B-score entry is “inactive”.
Turning to `O=C(NCC1CCCO1)c1ccccc1-c1nc(-c2ccccc2Cl)no1` (centres undefined), the B-score entry was “inactive”.
As to `COc1ccc(-c2nn(C)c(=O)c3ccccc23)cc1CNC(=O)C1CCCCC1`, the B-score result was “inactive”.
With `COc1ccc(S(=O)(=O)N2CCC(C(=O)NCCC(=O)NCc3cccc(OC)c3)CC2)cc1`, the B-score result was “inactive”.
Under `CCc1nn(-c2cc(Oc3cccc4ccccc34)nc(-c3ccccc3)n2)c(N)c1C#N` stands “inactive”; under `COc1cc2c(C(=O)N3CCN(C)CC3)c(CSc3ccccc3)n(C)c2cc1Br`, “inactive”.
For the compound `O=C(NCCc1c[nH]c2ccccc12)c1cccc(Br)c1`, the B-score entry is “inactive”.
The value for `O=C(CSc1nnnn1-c1ccc(O)cc1)N1N=C(c2ccc3ccccc3c2)CC1c1ccccc1` (centres undefined) was “inactive”.
Consider `C/C(CC(=O)NC(C)(C)C)=N\NC(=O)c1ccco1`, for which the B-score result is “inactive”.
As for `COc1ccccc1C(=O)Nc1nc2nc(-c3ccccc3)cc(=O)n2[nH]1`, the B-score entry was “inactive”.
With `COCC(=O)Nc1ccc(Br)cc1`, the B-score result is “inactive”.
Regarding `CCN(CC)C(=O)CSc1nnc(CNc2ccc(F)cc2)n1Cc1ccco1`, the B-score result is “inactive”.
For the compound `CCOC(=O)c1sc(NC(=O)COc2ncnc3ccccc23)c(C(=O)OCC)c1C`, the B-score result was “inactive”.
On to `[O-][n+]1onc2c1CCc1[nH]c(-c3ccccc3)nc1-2`, for which the B-score entry was “inactive”.
As to `Cn1sc(=O)c2cc(S(=O)(=O)NC3CC3)ccc21`, the B-score entry is “inactive”.
For `COCCn1c(C)cc(C(=O)COC(=O)/C=C/c2cccc(OC)c2)c1C`, the B-score entry is “inactive”.
`CCOc1ccccc1C1CC(c2ccc(Cl)cc2)Nc2nc(N)nn21` (centres undefined): the B-score was -7.74 (active).
Consider `O=C(Cc1ccccn1)c1ccc(O)cc1O`, for which the B-score was -4.66 (active).
As to `Cc1c(-c2ccccc2)cn2c1-c1ccc(C)n1CC2`, the B-score result is “inactive”.
On to `COC(=O)c1c(NC(=O)COc2ccc(Cl)cc2Cl)sc2c1CC(C)(C)NC2(C)C`, for which the B-score entry is “inactive”.
For `Cc1ccc(C(=O)COC(=O)CCN2C(=O)C3C4CCC(C4)C3C2=O)cc1C` (centres undefined), the B-score result is “inactive”.
Take `COc1cccc(N(CC(=O)Nc2cccc(N(C)S(C)(=O)=O)c2)S(C)(=O)=O)c1`: the B-score entry was “inactive”.
As to `CN(C)S(=O)(=O)c1ccc(N2CCCC2)c(C(=O)NCc2ccccc2)c1`, the B-score result is “inactive”.
For the compound `CCOC(=O)c1c(NC(=O)CSc2nccc(=O)[nH]2)sc(C)c1C`, the B-score entry is “inactive”.
In the case of `Nc1nc(NCC2CCCO2)nc(Nc2ccccc2F)c1[N+](=O)[O-]` (centres undefined), the B-score result is “inactive”.
Regarding `CCCCN(CC)CCNC(=O)c1[nH]c(C)c(C(C)=O)c1C`, the B-score entry is “inactive”.
With `Cc1ccc(C(=O)NC2CCN(C(=O)Nc3ccccc3Cl)CC2)cc1`, the B-score result was “inactive”.
As for `COc1ccccc1NC(=S)N1CCC(NC(=O)C23CC4CC(CC(C4)C2)C3)CC1`, the B-score result is “inactive”.
Under `Clc1ccc(C=NC23CN4CN(CN(C4)C2)C3)cc1` stands -6.85 (active); under `CCSc1nsc(NC(=O)Nc2ccccc2OC)n1`, “inactive”.
For the compound `Cc1ccc(C(C(=O)NC2CCCCC2)N(C(=O)c2csnn2)C2CC2)o1` (centres undefined), the B-score is -7.09 (active).
`O=C(/C=C/c1ccc(N2CCOCC2)cc1)c1ccccc1`: the B-score entry is “inactive”.
On to `CC(OC(=O)CCCOc1ccccc1)C(=O)Nc1ccc(Cl)cn1` (centres undefined), for which the B-score result is “inactive”.
As to `Cc1c(CCO)c(=O)[nH]n1C(=O)c1c(F)cccc1F`, the B-score entry is “inactive”.
As to `COc1cc(CN(C)Cc2nc3cc(C(F)(F)F)ccc3c(=O)[nH]2)ccc1OC(F)F`, the B-score entry was “inactive”.
Regarding `Cc1cc(=O)n2c3c(cccc13)CCC2`, the B-score result was “inactive”.
Under `O=C(COC(=O)C1CCN(S(=O)(=O)c2ccc3c(c2)OCCO3)CC1)Nc1ccccc1OC(F)F` stands -5.02 (active); under `CC(C)CNC(=S)NC(=O)c1ccc(Cl)cc1`, “inactive”; under `Brc1ccc2c(c1)[C@H]1OCC[C@H]1[C@@H](c1cccs1)N2`, “inactive”.
For `COCCNC(=O)c1ccccc1NS(=O)(=O)c1ccc(C)c([N+](=O)[O-])c1`, the B-score is -4.52 (active).
In the case of `O=C(O)c1ccc(N/N=C/c2ccc3ncccc3c2)cc1`, the B-score result is “inactive”.
Turning to `ON=C1/C(=N\O)CC2(C/C1=N/O)OCCO2`, the B-score result is “inactive”.
Under `CCCOc1ccc(Cc2c(Cl)nc(SC)nc2NC)cc1` stands “inactive”.
On to `O=C(Cn1cc(C(=O)C2CC2)c2ccccc21)Nc1ccccc1Cl`, for which the B-score entry was “inactive”.
Consider `O=C(NNC1=NCCC1)c1cccc(S(=O)(=O)N2CCCCC2)c1`, for which the B-score result was “inactive”.
As for `Cc1c(Cl)cccc1NC(=O)NCCCN1CCCC1=O`, the B-score result was “inactive”.
The value for `CCOC(=O)c1c(NC(=O)CNC2CCCc3ccccc32)sc(C(N)=O)c1C` (centres undefined) was -4.67 (active).
With `Cc1ccc(-c2nn(C(C)(C)C)c3ncnc(N)c23)cc1`, the B-score is -4.54 (active).
With `Cc1ccc(C(=O)OC2=CC(=O)CC(C)(C)C2)cc1`, the B-score entry is “inactive”.
In the case of `CCSc1sc(CC)cc1C=O`, the B-score result was “inactive”.
The value for `Cc1ccc(OCCCn2c(=O)oc3ccccc32)cc1` was “inactive”; that for `COc1cc(C)c(Cl)cc1S(=O)(=O)n1ccnc1` was “inactive”; that for `CCOc1ccc2nc(NC(=O)c3cc([N+](=O)[O-])ccc3N3CCOCC3)sc2c1` was “inactive”.
Consider `O=C(c1c(F)cccc1Cl)N1CCN(S(=O)(=O)c2ccc3c(c2)OCCCO3)CC1`, for which the B-score result was “inactive”.
Take `CC(=O)c1c(C)[nH]c(C(=O)CN2C(=O)NC(C)(C)C2=O)c1C`: the B-score entry is “inactive”.
`CC1(C)CC(=O)CC2(C1)NCC(c1ccccc1Cl)c1c2[nH]c2ccccc12` (centres undefined): the B-score result is “inactive”.
Turning to `COc1ccc2cc(-c3[nH]ncc3CNCCn3nc(C)cc3C)ccc2c1`, the B-score entry was “inactive”.
`c1cc(-n2cnnn2)ccc1NC1=NCCC1`: the B-score is -5.5 (active).
The value for `C/C=C/C=C/C(=O)OCC(=O)Nc1ccc(Cl)cc1` was “inactive”.
The value for `CCOC(=O)c1nnn2c1nc(N1CCN(c3ccccc3)CC1)c1ccccc12` was “inactive”; that for `CCOC(=O)Nc1ccc2c(c1)N(C(=O)CN1CCN3CCCC3C1)c1ccccc1CC2` (centres undefined) was “inactive”; that for `COc1ccc(C(=O)Nc2c(N)nc(SCC(=O)Nc3ccc(C(C)=O)cc3)[nH]c2=O)cc1` was “inactive”.
As to `O=[N+]([O-])c1ccc(NC(=S)N2CCN(c3ccccn3)CC2)cc1`, the B-score result was “inactive”.
Under `CCN(C(=O)CSc1nnnn1-c1ccccc1OC)C1CCS(=O)(=O)C1` (centres undefined) stands “inactive”; under `CC(=O)N1CCC(C(=O)OCc2ccc(Cl)cc2)(c2ccccc2)CC1`, “inactive”.
The value for `CCOc1ccc(S(=O)(=O)Nc2ccc(C(=O)NCCCN3CCCC3=O)cc2)cc1` was -9 (active).
